Screening results from PubChem BioAssay.
Rows were chosen to be rich in hits. Some 3.9% of all compounds tested hit in one or more screens of this group.
Cardio protect – modulators protecting cardiomyocytes from myocardial damage; H9c2 cardiomyocytes, H2O2 injury protection, ATPLite, 2 h; protection from H2O2 cell death, % at 20 µM; hit rate 0.63% among 360,000;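 active = compounds giving at least 50% protection of heart cells from peroxide-induced death in the single-dose screen, raw or plate-pattern-corrected value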
SUMO HTRF inh – inhibitors of human SUMOylation (UBC9); HTRF SUMOylation assay, SAE1/SAE2 + UBC9, in vitro; hit rate 0.36% among 290,000; inhibition, % at 35 µM; P63279; AID 2006; in the data active = inhibition above about 50%, passing the limit was not always enough; inconclusive = no clear call, values can overlap the other calls
ALR H2O2 inh – blocks human ALR sulfhydryl oxidase activity; P55789; purified ALR, DTT oxidation, H2O2 HRP-luminol luminescence; inhibition, % (concentration not given with the values); hit rate 3.8% among 290,000;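 active = mean replicate inhibition above about 79%, with every replicate also reaching it, limit read from the data; inconclusive = only one of the two criteria met; inactive = mean below limit and not every replicate reaching it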
Target sequence (P55789 whole entry, looked up): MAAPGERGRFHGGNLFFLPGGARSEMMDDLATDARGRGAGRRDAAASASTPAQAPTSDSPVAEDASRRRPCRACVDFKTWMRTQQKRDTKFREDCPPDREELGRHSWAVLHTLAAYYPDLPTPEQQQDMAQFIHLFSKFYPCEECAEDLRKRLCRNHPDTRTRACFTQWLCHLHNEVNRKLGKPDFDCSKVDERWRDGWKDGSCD
NTR1 ag – agonists of human neurotensin receptor NTR1; P30989; NTR1-U2OS beta-arrestin-GFP spot imaging, agonist mode; activation, % at 20 µM; hit rate 0.17% among 330,000; AID 493036;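 active = activation at or above 40% of the spot to cytoplasm intensity ratio, with at least 20 cells analyzed; inconclusive = wells under 20 cells, flagged as cytotoxic or low count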
Target sequence (P30989 whole entry, looked up): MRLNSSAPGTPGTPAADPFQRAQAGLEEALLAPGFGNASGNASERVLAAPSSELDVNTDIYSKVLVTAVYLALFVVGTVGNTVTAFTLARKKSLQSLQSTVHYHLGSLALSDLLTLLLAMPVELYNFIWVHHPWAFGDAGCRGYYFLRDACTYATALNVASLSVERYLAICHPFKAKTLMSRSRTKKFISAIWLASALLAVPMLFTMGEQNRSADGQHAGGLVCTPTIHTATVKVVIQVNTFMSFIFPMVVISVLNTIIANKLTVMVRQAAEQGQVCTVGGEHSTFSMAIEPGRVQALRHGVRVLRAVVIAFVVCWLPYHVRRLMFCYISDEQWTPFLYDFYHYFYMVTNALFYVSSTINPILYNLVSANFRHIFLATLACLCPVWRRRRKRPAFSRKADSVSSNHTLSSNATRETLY
Each line names hits and unclear results; the compound was inactive in the other large screens.

CCOC(=O)N1CCC(N(CCN(C)C)C(=S)Nc2ccc(F)c(Cl)c2)CC1	none
CCN(CC)S(=O)(=O)c1cccc(-c2n[nH]c(=S)n2/N=C/c2ccc(OC(F)F)cc2)c1	ALR H2O2 inh 97.7
COc1cc(/C=N/n2c(-c3ccccc3)n[nH]c2=S)ccc1O	ALR H2O2 inh 98.8
COc1ccccc1NC(=O)CSC1=NCCN1	ALR H2O2 inh 98 (no result: NTR1 ag)
CCOc1cc(NC(=O)C2CC2)c(OCC)cc1NC(=O)c1ccccn1	Cardio protect 52.7 (no result: ALR H2O2 inh)
Cc1ccc(CNC(=O)c2cc3c(=O)n(C)c4ccccc4c3n2C)cc1	none
O=C(NNc1ccc(-c2csnn2)cc1)c1ccccc1C(F)(F)F	ALR H2O2 inh 98.1
Cc1ccc(NC2CCCN(C(=O)CCc3ccncc3)C2)cc1C (configuration not stated)	ALR H2O2 inh 98
C[C@@H](NC(=O)c1nc[nH]c1C(=O)OCc1ccccc1)c1ccccc1	none (no result: SUMO HTRF inh)
CNC(=S)N/N=C/c1ccc(C(C)C)cc1	none (no result: SUMO HTRF inh)
Cc1ccc(SCCC(=O)N/N=C/c2ccccc2O)cc1	Cardio protect 65
CC1=CC2=NC(=O)CC(C)(C(=O)N(CC(=O)NC3CCCC3)c3cc(C)cc(C)c3)N2C=C1 (configuration not stated)	none
O=C(CN1CCN(Cc2cccc(Cl)c2)C1=O)NCC1CCCO1 (configuration not stated)	none (no result: ALR H2O2 inh)
Cc1ccc(S(=O)(=O)/N=C(\CN2CCOCC2)N2CCCC2)cc1	none
Clc1nnc(N2CCCCC2)c2ccccc12	ALR H2O2 inh 98
COc1ccc(OC)c(/C=N/NC(=O)c2cc3c(OC)cc(OC)cc3[nH]2)c1	Cardio protect 51
CCCOC(=O)c1ccc(Oc2cn[nH]c2-c2ccc(O)cc2O)cc1	ALR H2O2 inh 85
Cc1nc2ccc(-c3nc4ccc(N)cc4[nH]3)cc2[nH]1	SUMO HTRF inh inconclusive, ALR H2O2 inh 100
O=C(Nc1ccccc1)Nc1ccc(O)c2ccccc12	ALR H2O2 inh 86.9 (no result: Cardio protect, SUMO HTRF inh)
COc1ccc(OC)c(C(C[N+](=O)[O-])c2c(C)cc3ccccn23)c1 (configuration not stated)	NTR1 ag 50.4
COc1ccccc1C(=O)N1c2ccccc2Sc2ccccc21	none
Cn1c(=O)c2c(nc(NC3CCCCC3)n2Cc2ccccc2)n(C)c1=O	none
O=C(O)c1cc(N/N=C/C=C/c2ccccc2[N+](=O)[O-])ccc1Cl	ALR H2O2 inh 99
COc1ccc(NC(=O)c2cc3c(=O)n(C)c4ccccc4c3n2C)cc1OC	Cardio protect 50.0
CC1C/C(=N/Nc2nc3ccccc3[nH]2)CC(C)(C)C1 (configuration not stated)	ALR H2O2 inh 98.7
N#Cc1ccc(CSc2nnc(-c3cccnc3)n2-c2ccccc2)cc1	none
CC(=O)c1ccccc1NS(=O)(=O)c1ccc2c(c1)CC(=O)N2	none (no result: SUMO HTRF inh)
CCOCCCNC(=S)Nc1ccc2nc(N3CCOCC3)cc(C)c2c1	ALR H2O2 inh 99.1
O=C(O)c1ccccc1NC(=S)NC(=O)c1cccc2ccccc12	ALR H2O2 inh 97.9
CC(=O)c1c(C)oc(C)c1CSCc1ccc(C(=O)O)o1	ALR H2O2 inh 97
O=C(CSc1nc2c(sc3ccccc32)c(=O)n1CCCN1CCCC1)NCc1ccco1	ALR H2O2 inh 98
CC1Cc2ccccc2N1c1ncnc2c1nnn2Cc1ccccc1 (configuration not stated)	none
CC(C)n1c(-c2ccco2)csc1=Nc1cccnc1	ALR H2O2 inh 92
Cc1ccc(/C=N/n2c(-c3ccco3)n[nH]c2=S)cc1	none
CCCCSc1nc(C)cc(SCC(=O)N/N=C/c2ccccc2)n1	none
COCCn1c(SCc2cnc(-c3ccccc3)s2)nnc1-c1ccncc1	ALR H2O2 inh 99
CC(=O)Nc1ccc(C(=O)NCCCSc2ccccc2)cc1	none
Cc1ccc2sc(N(CCCN(C)C)C(=O)CCS(=O)(=O)c3ccccc3)nc2c1C	ALR H2O2 inh 98
FC(F)(F)c1cc(-c2ccco2)nc(NCc2cccs2)n1	ALR H2O2 inh inconclusive
Cc1ccc(C(=O)NNC(=O)c2nn(-c3ccc(F)cc3)ccc2=O)cc1	none
CCC1CCCCN1C(=O)CSC1=NN2CCCC(=O)N=C2S1 (configuration not stated)	none
Cc1ccc(NC(=O)c2nc(S(=O)(=O)Cc3ccccc3)ncc2Cl)cc1	none
CN(C)C(=O)c1ccc(NC(=O)c2cccc(S(=O)(=O)N3CCCCCC3)c2)cc1	none (no result: SUMO HTRF inh)
COc1cc(/C=N/NC(=O)c2cccc(NC(=O)c3ccccc3C)c2)ccc1O	ALR H2O2 inh 94.8
CC(/C=C1\SC(=S)N(CCCC(=O)Nc2ccc(C(=O)O)c(O)c2)C1=O)=C\c1ccccc1	ALR H2O2 inh 97 (no result: Cardio protect, NTR1 ag)
COCCCNC(=O)c1ccccc1N(Cc1ccccc1)S(=O)(=O)c1ccc(OC)cc1	none
CC(/C=C1\SC(=S)N(NS(=O)(=O)c2ccc(C)cc2)C1=O)=C\c1ccccc1	SUMO HTRF inh 59
CN(C)c1ccc(/C=N/NC(=O)CSc2ccccn2)cc1	ALR H2O2 inh 98.7
COc1ccc(NC(=O)CSc2nnc(COc3ccccc3)n2Cc2ccco2)cc1OC	none
C=CCNC(=O)CN1CCC(n2c(C)nc3cc(C(F)(F)F)ccc32)CC1	none
CCC/C(O)=C1\C(=O)CC(C)(C)CC1=Nc1ccccc1O	ALR H2O2 inh 87
CCCCNC(=O)O[C@@H]1C[C@@H]2CCN3C(=O)CCC[C@H]([C@H]1CC)[C@H]23	none
C/C(=N\NC(=O)C(O)c1ccccc1)c1ccc(Cl)s1 (configuration not stated)	none
COc1cc(/C=N/NC(=O)C2CCN(CC(O)COCc3ccccc3)CC2)cc(OC)c1OC (configuration not stated)	none
Cc1oc(-c2ccc(Cl)cc2)nc1CS(=O)CC(=O)NC1CCCCCC1 (configuration not stated)	none
Cn1ccnc1Sc1ccccc1[N+](=O)[O-]	none
OCC#CCSc1nnc(-c2ccc(Br)cc2)o1	none
CCc1c(C)nc(SCC(=O)Nc2ccc3c(c2)OCCO3)[nH]c1=O	ALR H2O2 inh 99
CCOC(=O)C1CCN(c2c(NCCCN(CC)c3ccccc3)c(=O)c2=O)CC1	ALR H2O2 inh 90.0
C=CCn1c(C(C)NC(=O)c2ccccc2C)n[nH]c1=S (configuration not stated)	none
O=C(CCc1nc2ccccc2c(=O)[nH]1)N1CCN(c2ccc(F)cc2)CC1	Cardio protect 72
Cc1nc2ccccc2c(=O)n1/N=C/c1ccc(O)cc1O	none
Cc1ccc(S(=O)(=O)N2CCN(C(=O)c3cc(=O)c4ccccc4o3)CC2)cc1	none (no result: ALR H2O2 inh)
COCCN1CCN(c2c3c(nc4cc(-c5cccc(F)c5)nn24)CCC3)CC1	Cardio protect 86
COc1cc(/C=C2\C(=O)ON=C2c2ccccc2)cc(Br)c1O	none (no result: ALR H2O2 inh)
CCCC(=O)Nc1ccc(NC(=O)Cc2ccccc2)cn1	ALR H2O2 inh 99
Cc1ccc(C2=CSC3=NNC4(CCCCC4)NN23)cc1	ALR H2O2 inh 99.6
Cc1cc(Cc2ccc(N)c(C)c2)ccc1N	ALR H2O2 inh 80.6
CC(=O)Nc1ccc(SCC(=O)O)cc1	none
CCOC(CNc1ncnc2sc(-c3ccccc3)cc12)OCC	ALR H2O2 inh 97
O=C(COc1ccc(Br)cc1CO)Nc1ccccc1	none
CCc1nc(SCC(=O)Nc2nc3c(s2)CCCC3)c2ccccc2n1	ALR H2O2 inh 99.3
